# Article PMC7862700, “An all-to-all approach to the identification of sequence-specific readers for epigenetic DNA modifications on cytosine”
# How the values were obtained:
# Experiment in all cases: DAPPL (digital affinity profiling via proximity ligation, sequencing); 10 mM Tris-HCl pH 7.5, 50 mM NaCl, 1 mM DTT, 4% glycerol, room temperature, 30 min; GST-TFs on glutathione beads, 16-mer random dsDNA library, 0.1% formaldehyde crosslink after washing; high values mean tight binding
# Settings in all cases: protein: recombinant; tags: N-terminal GST; dsDNA, one strand shown
# [1] = biological target: T1, FLI1 (Homo sapiens, UniProt Q01543 1-452)
# T1 sequence: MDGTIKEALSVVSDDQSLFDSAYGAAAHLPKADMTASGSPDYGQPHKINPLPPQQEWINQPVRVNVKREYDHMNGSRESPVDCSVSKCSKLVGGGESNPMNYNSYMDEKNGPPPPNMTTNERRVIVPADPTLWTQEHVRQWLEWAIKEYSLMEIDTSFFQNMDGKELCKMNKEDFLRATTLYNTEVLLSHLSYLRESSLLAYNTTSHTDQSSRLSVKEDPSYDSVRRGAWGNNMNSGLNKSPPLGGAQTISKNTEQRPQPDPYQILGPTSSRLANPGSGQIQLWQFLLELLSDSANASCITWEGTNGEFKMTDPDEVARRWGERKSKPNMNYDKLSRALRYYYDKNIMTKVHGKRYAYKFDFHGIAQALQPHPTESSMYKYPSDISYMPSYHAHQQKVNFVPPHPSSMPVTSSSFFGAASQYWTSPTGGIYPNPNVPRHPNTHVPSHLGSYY
# Method in brief: (§1)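 After expression in yeast as GST fusions, human transcription factors were bound to glutathione beads, DNA-barcoded and mixed with a tag-only sample. The pools were incubated with 200 nmole of a 16-mer random double-stranded DNA library in Tris/NaCl/DTT/glycerol buffer (30 min, room temperature), washed and crosslinked with 0.1% formaldehyde. Proximity ligation with BsaI/T4 ligase ran for 1 h at 37 °C, before PCR amplification and sequencing on an Illumina NextSeq500. Binding signal is a hexamer's read frequency for a factor divided by its frequency for the tag-only sample.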
# [2] = biological target: T2, ELK1 (Homo sapiens, UniProt P19419 1-428)
# T2 sequence: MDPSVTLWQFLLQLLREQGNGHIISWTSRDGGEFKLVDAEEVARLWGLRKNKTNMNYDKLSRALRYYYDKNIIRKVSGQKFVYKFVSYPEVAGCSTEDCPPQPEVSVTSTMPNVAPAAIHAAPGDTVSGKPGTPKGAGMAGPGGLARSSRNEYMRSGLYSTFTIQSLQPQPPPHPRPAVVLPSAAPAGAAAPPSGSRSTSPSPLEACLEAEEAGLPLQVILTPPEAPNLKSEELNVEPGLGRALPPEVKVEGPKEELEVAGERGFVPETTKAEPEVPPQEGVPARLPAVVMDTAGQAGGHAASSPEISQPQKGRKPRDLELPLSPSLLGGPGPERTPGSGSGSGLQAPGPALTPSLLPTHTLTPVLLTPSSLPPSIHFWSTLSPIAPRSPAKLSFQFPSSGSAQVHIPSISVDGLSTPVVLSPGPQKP
# Method in brief: as §1
# [3] = biological target: T3, GABPA (Homo sapiens, UniProt Q06546 1-454)
# T3 sequence: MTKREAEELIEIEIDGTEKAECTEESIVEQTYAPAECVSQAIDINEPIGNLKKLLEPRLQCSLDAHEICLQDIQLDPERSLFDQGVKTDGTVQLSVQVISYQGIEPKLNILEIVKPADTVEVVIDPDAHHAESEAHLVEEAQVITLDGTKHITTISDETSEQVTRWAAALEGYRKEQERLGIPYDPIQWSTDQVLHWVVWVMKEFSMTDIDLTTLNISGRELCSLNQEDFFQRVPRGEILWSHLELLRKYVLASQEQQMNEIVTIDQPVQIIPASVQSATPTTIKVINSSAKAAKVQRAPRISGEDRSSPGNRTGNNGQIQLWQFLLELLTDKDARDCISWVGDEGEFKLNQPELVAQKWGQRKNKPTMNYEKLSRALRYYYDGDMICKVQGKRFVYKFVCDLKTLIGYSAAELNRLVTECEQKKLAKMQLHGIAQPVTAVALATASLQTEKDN
# Method in brief: as §1
# [4] = biological target: T4, ERG (Homo sapiens, UniProt P11308 1-479)
# T4 sequence: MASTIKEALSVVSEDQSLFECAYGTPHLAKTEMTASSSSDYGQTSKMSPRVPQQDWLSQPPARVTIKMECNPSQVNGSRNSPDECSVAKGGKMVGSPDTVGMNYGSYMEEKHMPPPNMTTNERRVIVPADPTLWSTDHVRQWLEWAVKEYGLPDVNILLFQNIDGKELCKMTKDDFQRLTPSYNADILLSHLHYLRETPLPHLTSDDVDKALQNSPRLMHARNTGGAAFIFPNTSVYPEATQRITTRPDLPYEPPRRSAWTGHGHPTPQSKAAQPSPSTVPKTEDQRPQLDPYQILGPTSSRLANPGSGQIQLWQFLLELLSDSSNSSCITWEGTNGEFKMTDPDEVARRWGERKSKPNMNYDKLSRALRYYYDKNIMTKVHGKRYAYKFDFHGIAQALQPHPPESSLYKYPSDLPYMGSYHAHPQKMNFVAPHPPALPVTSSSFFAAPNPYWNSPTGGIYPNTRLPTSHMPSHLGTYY
# Method in brief: as §1
# [5] = biological target: ELF1 (Homo sapiens, UniProt P32519 1-619)
# Chain of ELF1 (P32519 whole entry): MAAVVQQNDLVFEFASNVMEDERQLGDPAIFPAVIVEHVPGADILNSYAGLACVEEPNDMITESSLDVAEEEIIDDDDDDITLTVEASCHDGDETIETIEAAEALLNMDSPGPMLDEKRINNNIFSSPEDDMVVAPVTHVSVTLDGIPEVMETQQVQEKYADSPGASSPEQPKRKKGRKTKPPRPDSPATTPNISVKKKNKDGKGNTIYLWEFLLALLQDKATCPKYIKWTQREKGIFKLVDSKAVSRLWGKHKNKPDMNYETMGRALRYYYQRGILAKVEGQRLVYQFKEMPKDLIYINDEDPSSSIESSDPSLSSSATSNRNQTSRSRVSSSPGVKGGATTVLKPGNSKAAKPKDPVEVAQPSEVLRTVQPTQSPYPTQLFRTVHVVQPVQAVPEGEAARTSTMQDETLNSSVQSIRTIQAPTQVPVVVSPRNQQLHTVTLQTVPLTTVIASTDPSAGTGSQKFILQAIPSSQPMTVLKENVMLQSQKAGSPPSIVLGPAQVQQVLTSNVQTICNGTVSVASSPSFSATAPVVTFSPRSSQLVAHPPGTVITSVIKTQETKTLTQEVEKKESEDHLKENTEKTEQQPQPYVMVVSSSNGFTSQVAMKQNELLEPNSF
# Method in brief: as §1
# [6] = biological target: T5, EHF (Homo sapiens, UniProt Q9NZC4 1-300)
# T5 sequence: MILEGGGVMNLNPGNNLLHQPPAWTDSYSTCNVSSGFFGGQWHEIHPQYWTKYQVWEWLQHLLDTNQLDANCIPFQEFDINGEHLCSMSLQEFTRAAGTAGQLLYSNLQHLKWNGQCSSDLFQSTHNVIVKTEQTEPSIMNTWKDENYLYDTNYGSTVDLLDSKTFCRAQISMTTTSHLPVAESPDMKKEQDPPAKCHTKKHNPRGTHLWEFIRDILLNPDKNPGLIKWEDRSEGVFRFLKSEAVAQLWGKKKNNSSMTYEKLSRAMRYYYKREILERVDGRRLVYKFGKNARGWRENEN
# Method in brief: as §1
# [7] = biological target: SPI1 (Homo sapiens, UniProt P17947 1-270)
# Method in brief: as §1
# [8] = biological target: SPIB (Homo sapiens, UniProt Q01892 1-262)
# Chain of SPIB (Q01892 whole entry): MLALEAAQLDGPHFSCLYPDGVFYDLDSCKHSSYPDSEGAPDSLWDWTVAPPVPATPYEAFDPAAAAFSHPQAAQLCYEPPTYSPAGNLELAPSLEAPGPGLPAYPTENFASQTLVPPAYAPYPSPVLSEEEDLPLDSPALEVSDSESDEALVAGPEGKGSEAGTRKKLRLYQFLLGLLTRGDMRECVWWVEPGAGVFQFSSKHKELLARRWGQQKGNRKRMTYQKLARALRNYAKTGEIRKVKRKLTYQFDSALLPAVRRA
# Method in brief: as §1
# [9] = biological target: T6, ELK3 (Homo sapiens, UniProt P41970 1-407)
# T6 sequence: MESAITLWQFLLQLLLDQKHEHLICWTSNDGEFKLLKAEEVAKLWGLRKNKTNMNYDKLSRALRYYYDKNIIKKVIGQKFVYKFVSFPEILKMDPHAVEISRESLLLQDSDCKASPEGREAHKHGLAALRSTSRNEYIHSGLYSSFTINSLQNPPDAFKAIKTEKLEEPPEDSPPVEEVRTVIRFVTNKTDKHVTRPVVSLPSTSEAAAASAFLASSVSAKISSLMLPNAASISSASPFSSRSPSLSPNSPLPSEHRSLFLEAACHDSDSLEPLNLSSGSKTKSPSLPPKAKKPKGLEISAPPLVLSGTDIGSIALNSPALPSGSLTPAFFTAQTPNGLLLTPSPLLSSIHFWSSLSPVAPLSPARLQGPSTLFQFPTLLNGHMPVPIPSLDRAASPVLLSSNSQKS
# Method in brief: as §1
sequence,measurement,setting,value
TGTCTC,binding signal,[1],"1.31 fold enrichment (6-mer frequency, TF over GST control)"
same,binding signal,[2],"1.31 fold enrichment (6-mer frequency, TF over GST control)"
same,binding signal,[3],"1.31 fold enrichment (6-mer frequency, TF over GST control)"
same,binding signal,[4],"1.23 fold enrichment (6-mer frequency, TF over GST control)"
same,binding signal,[5],"1.2 fold enrichment (6-mer frequency, TF over GST control)"
same,binding signal,[6],"1.22 fold enrichment (6-mer frequency, TF over GST control)"
same,binding signal,[7],"1.29 fold enrichment (6-mer frequency, TF over GST control)"
same,binding signal,[8],"1.28 fold enrichment (6-mer frequency, TF over GST control)"
same,binding signal,[9],"1.15 fold enrichment (6-mer frequency, TF over GST control)"
